# From PubChem BioAssay (NCI)
# Values joined by “and” are separate entries in the source; they are usually repeats but may differ in a detail not shown here. Equal entries are not always repeated. The panel holds about 83,000 compounds, 20% with a hit somewhere; the sample as a whole holds those more often.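 For each line, cells grew in 96-well plates with the test compound present at a single concentration for 48 hours.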 More than one record can exist for a structure, and the calls need not agree. Active and inactive are the calls of the source. How the source made its calls: active means growth percent below 10; inactive means the rest.
# Tests used:
# Test in all cases: NCI-60 one-dose screen, 48 h (100 = growth as untreated, 0 = no growth, -100 = all killed)
# Settings in all cases: 10 µM unless noted
# NCI-H23 lung = test system: NCI-H23 lung
# NCI-H226 lung = test system: NCI-H226 lung
# NCI-H322M lung = test system: NCI-H322M lung
# HOP-62 NSCLC = test system: HOP-62 NSCLC
# NCI-H460 lung = test system: NCI-H460 lung
# HOP-92 NSCLC = test system: HOP-92 NSCLC
# NCI-H522 lung = test system: NCI-H522 lung
# 786-0 renal = test system: 786-0 renal
# COLO 205 colon = test system: COLO 205 colon
# DU-145 prostate = test system: DU-145 prostate
# K-562 leukemia = test system: K-562 leukemia
# MALME-3M melanoma = test system: MALME-3M melanoma
# MDA-MB-231 breast = test system: MDA-MB-231 breast
# RXF 393 renal = test system: RXF 393 renal
# SF-268 CNS = test system: SF-268 CNS
# SF-295 CNS = test system: SF-295 CNS
# SF-539 CNS = test system: SF-539 CNS
# UACC-257 melanoma = test system: UACC-257 melanoma
# M14 melanoma = test system: M14 melanoma
# A549/ATCC NSCLC = test system: A549/ATCC NSCLC
Structure (SMILES),growth (NCI-H23 lung),growth (NCI-H226 lung),growth (NCI-H322M lung),growth (HOP-62 NSCLC),growth (NCI-H460 lung),growth (HOP-92 NSCLC),growth (NCI-H522 lung),growth (786-0 renal),growth (COLO 205 colon),growth (DU-145 prostate),growth (K-562 leukemia),growth (MALME-3M melanoma),growth (MDA-MB-231 breast),growth (RXF 393 renal),growth (SF-268 CNS),growth (SF-295 CNS),growth (SF-539 CNS),growth (UACC-257 melanoma),growth (M14 melanoma),growth (A549/ATCC NSCLC)
CCOc1ccc2cc(-c3nn(CC4CCN(C)CC4)c4ncnc(N)c34)ccc2c1,74.2% (inactive) and 63.5% (inactive),83.6% (inactive) and 67.7% (inactive),92.7% (inactive) and 87.4% (inactive),83.8% (inactive) and 77.2% (inactive),96.1% (inactive) and 69.6% (inactive),69.1% (inactive) and 48.8% (inactive),87% (inactive) and 42.3% (inactive),80.1% (inactive) and 55.8% (inactive),89.7% (inactive) and 39.6% (inactive),102% (inactive) and 69.9% (inactive),87.5% (inactive) and 2.73% (active),69.7% (inactive) and -46.1% (active),85% (inactive) and 11.1% (inactive),46.8% (inactive) and -5.36% (active),90% (inactive) and 48.6% (inactive),96.9% (inactive) and 50.4% (inactive),84.4% (inactive) and 16.7% (inactive),-67.9% (active),98.4% (inactive) and -77.3% (active),
CC(C)N=c1cc2n(-c3ccc(Cl)cc3)c3ccccc3nc-2cc1Nc1ccc(Cl)cc1,-15.1% (active) and -62% (active) and -35.6% (active),35.8% (inactive) and 20.1% (inactive) and -21.7% (active),26.9% (inactive) and -13.2% (active) and -0.542% (active),55.8% (inactive) and 73.1% (inactive) and 42.9% (inactive),13.1% (inactive) and 13.2% (inactive) and -4.66% (active),-2.5% (active) and -0.497% (active),9.58% (active) and -31.8% (active),24.7% (inactive) and 9.68% (active) and -18.8% (active),-7.57% (active) and -28.7% (active),51.4% (inactive) and 15.5% (inactive),14.5% (inactive) and -17.3% (active),5.85% (active) and -83.1% (active) and -46% (active),-0.451% (active) and 26% (inactive) and 10.6% (inactive),8.99% (active) and -11.2% (active) and 12.3% (inactive),45.5% (inactive) and 35.7% (inactive) and 31.2% (inactive),9.83% (active) and 19.6% (inactive) and -10.5% (active),72.8% (inactive) and 73.3% (inactive) and 59.1% (inactive),28.3% (inactive) and 29.6% (inactive) and 7.9% (active),-8.29% (active) and -34.4% (active) and -56.7% (active),20.2% (inactive) and 43.3% (inactive) and 16.1% (inactive)
CNC(=O)c1ccc(C)c(-n2c(C)cc(OCc3ccc(F)cc3F)c(Br)c2=O)c1,66% (inactive) and 74.1% (inactive),67.2% (inactive) and 64.6% (inactive),86.3% (inactive) and 92.8% (inactive),69.8% (inactive) and 89% (inactive),80.3% (inactive) and 97.2% (inactive),64.3% (inactive) and 90.9% (inactive),52.3% (inactive) and 47.1% (inactive),85.9% (inactive) and 84.2% (inactive),61% (inactive) and 91.8% (inactive),91.6% (inactive) and 95.9% (inactive),43% (inactive) and 80.7% (inactive),98.9% (inactive) and 95.9% (inactive),88.8% (inactive) and 93.1% (inactive),87.7% (inactive),81.6% (inactive) and 84.2% (inactive),68.9% (inactive) and 78.3% (inactive),89.5% (inactive) and 88.2% (inactive),70.5% (inactive),76.6% (inactive) and 98.4% (inactive),
O=C1NC(=O)C2(CCc3ccccc32)N1 (stereo not given),108% (inactive) and 89.4% (inactive),101% (inactive) and 92.9% (inactive),98.8% (inactive) and 106% (inactive),105% (inactive) and 88.3% (inactive),98.3% (inactive) and 116% (inactive),174% (inactive),98.6% (inactive) and 80.6% (inactive),115% (inactive) and 94.7% (inactive),97.4% (inactive) and 108% (inactive),123% (inactive) and 102% (inactive),116% (inactive) and 83.6% (inactive),97% (inactive) and 96.7% (inactive),106% (inactive) and 97.2% (inactive),95.3% (inactive),99% (inactive) and 107% (inactive),96.5% (inactive) and 96% (inactive),90% (inactive) and 105% (inactive),107% (inactive) and 86.1% (inactive),107% (inactive) and 96.5% (inactive),97.4% (inactive) and 91.4% (inactive)
CC1=NN(c2ccccc2)C(=O)C1C(=O)c1ccccc1 (stereo not given),98.2% (inactive),92.6% (inactive),110% (inactive),111% (inactive),108% (inactive),78.4% (inactive),98.5% (inactive),101% (inactive),106% (inactive),103% (inactive),,97.6% (inactive),97.1% (inactive),140% (inactive),95.4% (inactive),97.7% (inactive),116% (inactive),94.3% (inactive),104% (inactive),91.5% (inactive)
COC(=O)/C=C/c1cc(O)c2c(c1)C(C(=O)OC)C(c1ccc(O)c(O)c1)O2 (stereo not given),30.8% (inactive) and 27.3% (inactive),57.1% (inactive) and 39.7% (inactive),72.7% (inactive) and 55.8% (inactive),45.8% (inactive) and 37.5% (inactive),28% (inactive) and 17.7% (inactive),16.5% (inactive) and -0.331% (active),1.09% (active) and 0.933% (active),17% (inactive) and 15% (inactive),58.5% (inactive) and 41% (inactive),11.7% (inactive) and 7.05% (active),9.16% (active) and 9.69% (active),72.1% (inactive) and 69% (inactive),13.5% (inactive) and 18% (inactive),55.9% (inactive) and 30% (inactive),34.1% (inactive) and 28.5% (inactive),19.2% (inactive) and 22.4% (inactive),5.8% (active) and 3.46% (active),62.4% (inactive) and 60.6% (inactive),2.19% (active) and 6.67% (active),
Nc1cc(-c2cccc(OC(F)(F)F)c2)nc2ccc(N3CCCC3)cc12,43.5% (inactive) and 40.1% (inactive) and 38.5% (inactive),40.2% (inactive) and 48.3% (inactive) and 33.8% (inactive),49.5% (inactive) and 51.3% (inactive) and 39% (inactive),57.1% (inactive) and 66.1% (inactive) and 15.6% (inactive),7.01% (active) and 7.24% (active) and 3.29% (active),-0.264% (active) and 3.71% (active) and -3.62% (active),-13.4% (active) and 4.49% (active) and -38.1% (active),9.51% (active) and 22.1% (inactive) and 16.1% (inactive),-58.4% (active) and -35.8% (active) and -80.6% (active),14.4% (inactive) and 16.2% (inactive) and 5.85% (active),-12.9% (active) and 4.92% (active) and 3.73% (active),-28.6% (active) and 51.7% (inactive) and 24.8% (inactive),5.28% (active) and 18.1% (inactive) and 29.3% (inactive),7.48% (active) and 12.1% (inactive) and 20.7% (inactive),26.1% (inactive) and 28.4% (inactive) and 27.6% (inactive),5.27% (active) and 16.2% (inactive) and 9.05% (active),-39.9% (active) and -21.2% (active) and -28.5% (active),-42.2% (active) and 74.8% (inactive) and 48.9% (inactive),-72.1% (active) and 1.77% (active) and -1.96% (active),
